Common to all, as to assay: DAPPL (digital affinity profiling via proximity ligation, sequencing); 10 mM Tris-HCl pH 7.5, 50 mM NaCl, 1 mM DTT, 4% glycerol, room temperature, 30 min; GST-TFs on glutathione beads, 16-mer random dsDNA library, 0.1% formaldehyde crosslink after washing; high values mean tight binding
One experiment has as its target T1, FEV (Homo sapiens, UniProt Q99581 1-238).
T1 sequence: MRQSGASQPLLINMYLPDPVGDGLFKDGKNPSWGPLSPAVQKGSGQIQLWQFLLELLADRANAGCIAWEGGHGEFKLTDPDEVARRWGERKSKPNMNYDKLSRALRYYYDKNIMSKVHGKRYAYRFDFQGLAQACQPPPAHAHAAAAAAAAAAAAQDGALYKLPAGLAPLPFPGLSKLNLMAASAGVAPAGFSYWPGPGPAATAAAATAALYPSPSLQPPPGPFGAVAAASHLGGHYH
The following applies: protein: recombinant; tags: N-terminal GST; dsDNA, one strand shown. In a few lines:
(§1)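 Pools were built from human transcription factors expressed in yeast as GST fusions, captured on glutathione beads and DNA-barcoded, along with a tag-only sample. Incubation with 200 nmole of a 16-mer random double-stranded DNA library lasted 30 min at room temperature in Tris/NaCl/DTT/glycerol buffer, and was followed by washing, 0.1% formaldehyde crosslinking, proximity ligation, PCR amplification and Illumina NextSeq500 sequencing. Binding signal is the quotient of each hexamer's read frequency for a factor and its frequency for the tag-only sample.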

In the next experiment the target is ETV5 (Homo sapiens, UniProt P41161 1-510). Conditions: protein: recombinant; tags: N-terminal GST; dsDNA, one strand shown. In a few lines: as §1
For the next experiment, the target named is HSF1 (Homo sapiens, UniProt Q00613 1-529). Conditions: protein: recombinant; tags: N-terminal GST; chain copies: 3; dsDNA, one strand shown. In a few lines: as §1
The next experiment has as its target T2, SPIC (Homo sapiens, UniProt Q8N5J4 1-248).
T2 sequence: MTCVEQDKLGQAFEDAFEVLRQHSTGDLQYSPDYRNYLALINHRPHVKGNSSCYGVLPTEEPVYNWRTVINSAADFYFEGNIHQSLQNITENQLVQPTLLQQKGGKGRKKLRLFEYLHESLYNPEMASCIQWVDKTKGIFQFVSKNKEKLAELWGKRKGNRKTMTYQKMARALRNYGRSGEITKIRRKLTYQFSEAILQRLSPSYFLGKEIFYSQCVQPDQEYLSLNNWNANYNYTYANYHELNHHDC
Conditions: protein: recombinant; tags: N-terminal GST; dsDNA, one strand shown. In a few lines: as §1

The next experiment concerns the target ELF4 (Homo sapiens, UniProt Q99607 1-663). The following applies: protein: recombinant; tags: N-terminal GST; dsDNA, one strand shown. The procedure, abridged:
as §1

The target of another experiment is T3, ELK4 (Homo sapiens, UniProt P28324-2 1-405).
T3 sequence: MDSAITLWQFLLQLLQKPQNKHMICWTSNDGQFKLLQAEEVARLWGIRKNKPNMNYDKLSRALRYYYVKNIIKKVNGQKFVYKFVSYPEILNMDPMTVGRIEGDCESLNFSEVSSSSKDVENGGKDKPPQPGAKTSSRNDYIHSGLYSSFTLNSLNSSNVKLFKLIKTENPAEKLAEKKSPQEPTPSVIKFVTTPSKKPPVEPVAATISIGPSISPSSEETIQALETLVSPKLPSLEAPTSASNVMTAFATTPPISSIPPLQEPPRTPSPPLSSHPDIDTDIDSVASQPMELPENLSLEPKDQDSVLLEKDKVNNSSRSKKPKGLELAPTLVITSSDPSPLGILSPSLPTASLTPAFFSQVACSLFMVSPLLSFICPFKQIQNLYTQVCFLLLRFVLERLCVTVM
Conditions: protein: recombinant; tags: N-terminal GST; dsDNA, one strand shown. In a few lines: as §1

The next experiment addresses T4, ETV2 (Homo sapiens, UniProt O00321 1-342).
T4 sequence: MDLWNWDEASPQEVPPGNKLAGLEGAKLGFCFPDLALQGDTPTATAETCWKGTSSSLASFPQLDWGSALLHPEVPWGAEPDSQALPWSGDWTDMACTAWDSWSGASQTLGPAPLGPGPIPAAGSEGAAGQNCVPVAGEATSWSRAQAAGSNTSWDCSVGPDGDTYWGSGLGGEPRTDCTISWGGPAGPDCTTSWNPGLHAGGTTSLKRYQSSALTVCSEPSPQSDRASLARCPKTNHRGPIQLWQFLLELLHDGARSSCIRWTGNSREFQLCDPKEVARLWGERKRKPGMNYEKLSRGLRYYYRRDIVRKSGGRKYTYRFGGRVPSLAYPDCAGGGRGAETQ
Conditions: protein: recombinant; tags: N-terminal GST; dsDNA, one strand shown. In a few lines: as §1

The target of another experiment is T5, ELF3 (Homo sapiens, UniProt P78545 1-371).
T5 sequence: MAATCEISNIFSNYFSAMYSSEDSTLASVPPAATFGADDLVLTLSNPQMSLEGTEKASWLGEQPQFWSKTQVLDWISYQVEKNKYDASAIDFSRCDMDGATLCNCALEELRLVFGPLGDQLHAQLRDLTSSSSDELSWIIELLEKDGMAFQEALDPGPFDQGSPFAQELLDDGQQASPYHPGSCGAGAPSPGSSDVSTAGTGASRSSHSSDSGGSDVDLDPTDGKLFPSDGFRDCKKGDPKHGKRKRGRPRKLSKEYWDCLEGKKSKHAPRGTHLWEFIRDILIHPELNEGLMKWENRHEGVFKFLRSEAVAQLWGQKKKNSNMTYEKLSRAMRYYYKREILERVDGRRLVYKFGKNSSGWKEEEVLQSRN
Conditions: protein: recombinant; tags: N-terminal GST; dsDNA, one strand shown. In a few lines: as §1

The target of the next experiment is CRX (Homo sapiens, UniProt O43186 1-299). The following applies: protein: recombinant; tags: N-terminal GST; dsDNA, one strand shown. In a few lines: as §1
The target in the next experiment is ETV1 (Homo sapiens, UniProt P50549 1-477). Conditions: protein: recombinant; tags: N-terminal GST; dsDNA, one strand shown. In a few lines:
as §1

Another experiment addresses T6, ERF (Homo sapiens, UniProt P50548 1-548).
T6 sequence: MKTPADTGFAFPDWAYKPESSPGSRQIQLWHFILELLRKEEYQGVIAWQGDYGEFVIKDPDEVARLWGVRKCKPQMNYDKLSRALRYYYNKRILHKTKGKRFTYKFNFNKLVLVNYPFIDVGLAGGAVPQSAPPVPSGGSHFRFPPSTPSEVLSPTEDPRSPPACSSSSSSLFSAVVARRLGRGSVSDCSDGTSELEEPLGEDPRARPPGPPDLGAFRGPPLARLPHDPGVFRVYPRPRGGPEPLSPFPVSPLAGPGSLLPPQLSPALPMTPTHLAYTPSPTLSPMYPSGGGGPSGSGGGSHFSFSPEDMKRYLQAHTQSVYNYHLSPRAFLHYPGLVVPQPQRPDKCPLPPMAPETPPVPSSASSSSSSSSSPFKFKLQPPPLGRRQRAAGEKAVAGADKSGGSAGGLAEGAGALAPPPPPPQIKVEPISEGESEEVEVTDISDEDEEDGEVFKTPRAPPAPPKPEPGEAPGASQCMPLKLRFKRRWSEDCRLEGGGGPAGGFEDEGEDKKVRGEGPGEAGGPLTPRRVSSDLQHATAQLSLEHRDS
Conditions: protein: recombinant; tags: N-terminal GST; dsDNA, one strand shown. In a few lines: as §1

The target in another experiment is T7, ETV3L (Homo sapiens, UniProt Q6ZN32 1-361).
T7 sequence: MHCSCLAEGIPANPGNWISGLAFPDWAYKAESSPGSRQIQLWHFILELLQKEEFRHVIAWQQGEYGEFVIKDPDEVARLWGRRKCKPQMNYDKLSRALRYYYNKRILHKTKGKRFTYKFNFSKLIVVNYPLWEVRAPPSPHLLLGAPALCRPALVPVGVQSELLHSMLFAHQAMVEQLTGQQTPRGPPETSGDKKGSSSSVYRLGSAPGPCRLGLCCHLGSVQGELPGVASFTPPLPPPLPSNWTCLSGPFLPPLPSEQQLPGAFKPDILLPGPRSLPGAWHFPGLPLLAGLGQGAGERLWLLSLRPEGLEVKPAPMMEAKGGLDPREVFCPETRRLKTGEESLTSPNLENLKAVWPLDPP
The following applies: protein: recombinant; tags: N-terminal GST; dsDNA, one strand shown. The procedure, abridged: as §1

For another experiment, the target named is T8, ETS2 (Homo sapiens, UniProt P15036 1-469).
T8 sequence: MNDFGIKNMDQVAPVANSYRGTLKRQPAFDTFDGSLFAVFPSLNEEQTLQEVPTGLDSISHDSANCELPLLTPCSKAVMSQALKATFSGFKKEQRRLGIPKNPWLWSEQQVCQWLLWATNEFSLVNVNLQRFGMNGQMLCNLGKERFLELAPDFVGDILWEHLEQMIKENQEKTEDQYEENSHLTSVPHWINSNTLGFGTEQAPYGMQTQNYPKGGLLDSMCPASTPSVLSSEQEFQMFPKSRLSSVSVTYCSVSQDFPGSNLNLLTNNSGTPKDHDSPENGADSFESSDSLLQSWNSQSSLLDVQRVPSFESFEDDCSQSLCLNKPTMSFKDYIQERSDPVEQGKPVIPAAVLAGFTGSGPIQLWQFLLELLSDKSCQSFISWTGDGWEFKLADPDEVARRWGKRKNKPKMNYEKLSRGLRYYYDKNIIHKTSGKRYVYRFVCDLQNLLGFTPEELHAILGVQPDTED
Conditions: protein: recombinant; tags: N-terminal GST; dsDNA, one strand shown. In a few lines:
as §1

The next experiment has as its target T9, SPDEF (Homo sapiens, UniProt O95238 1-335).
T9 sequence: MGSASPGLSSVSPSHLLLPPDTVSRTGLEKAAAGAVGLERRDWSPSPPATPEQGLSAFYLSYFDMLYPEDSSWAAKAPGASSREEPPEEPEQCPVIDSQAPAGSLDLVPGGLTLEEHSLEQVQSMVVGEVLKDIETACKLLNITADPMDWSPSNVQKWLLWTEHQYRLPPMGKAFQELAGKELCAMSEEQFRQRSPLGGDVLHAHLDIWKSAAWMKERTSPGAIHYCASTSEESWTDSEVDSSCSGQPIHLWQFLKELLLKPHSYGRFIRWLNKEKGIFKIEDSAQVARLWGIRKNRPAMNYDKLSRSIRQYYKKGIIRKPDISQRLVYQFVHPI
Conditions: protein: recombinant; tags: N-terminal GST; dsDNA, one strand shown. The procedure, abridged: as §1

The target of a further experiment is T10, ETV7 (Homo sapiens, UniProt Q9Y603 1-341).
T10 sequence: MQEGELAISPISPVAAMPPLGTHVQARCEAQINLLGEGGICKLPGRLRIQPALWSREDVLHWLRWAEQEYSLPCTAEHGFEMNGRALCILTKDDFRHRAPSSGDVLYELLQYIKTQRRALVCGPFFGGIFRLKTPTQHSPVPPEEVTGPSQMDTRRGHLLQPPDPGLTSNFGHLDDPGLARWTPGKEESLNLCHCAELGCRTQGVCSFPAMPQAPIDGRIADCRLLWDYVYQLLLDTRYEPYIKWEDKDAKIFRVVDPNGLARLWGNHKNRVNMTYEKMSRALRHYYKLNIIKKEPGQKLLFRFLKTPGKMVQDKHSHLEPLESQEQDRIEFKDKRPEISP
Conditions: protein: recombinant; tags: N-terminal GST; dsDNA, one strand shown. In a few lines:
as §1

A further experiment addresses T11, ELF5 (Homo sapiens, UniProt Q9UKW6-2 1-255).
T11 sequence: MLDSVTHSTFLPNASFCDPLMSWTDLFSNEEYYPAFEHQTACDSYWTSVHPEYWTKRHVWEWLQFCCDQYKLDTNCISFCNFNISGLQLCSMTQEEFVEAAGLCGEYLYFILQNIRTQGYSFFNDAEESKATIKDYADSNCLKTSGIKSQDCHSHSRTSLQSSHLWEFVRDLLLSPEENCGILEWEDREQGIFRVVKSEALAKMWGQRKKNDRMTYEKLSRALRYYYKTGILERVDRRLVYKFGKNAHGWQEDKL
The following applies: protein: recombinant; tags: N-terminal GST; dsDNA, one strand shown. In a few lines:
as §1

The target in the next experiment is T12, ETV3 (Homo sapiens, UniProt P41162-2 1-143).
T12 sequence: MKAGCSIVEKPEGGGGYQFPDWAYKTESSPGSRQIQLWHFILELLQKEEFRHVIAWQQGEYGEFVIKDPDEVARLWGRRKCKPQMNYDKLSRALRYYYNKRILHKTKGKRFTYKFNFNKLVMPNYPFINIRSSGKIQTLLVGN
The following applies: protein: recombinant; tags: N-terminal GST; dsDNA, one strand shown. The procedure, abridged: as §1

The target of another experiment is ETV6 (Homo sapiens, UniProt P41212 1-452). The following applies: protein: recombinant; tags: N-terminal GST; dsDNA, one strand shown. The procedure, abridged:
as §1

Chain of CRX (O43186 whole entry): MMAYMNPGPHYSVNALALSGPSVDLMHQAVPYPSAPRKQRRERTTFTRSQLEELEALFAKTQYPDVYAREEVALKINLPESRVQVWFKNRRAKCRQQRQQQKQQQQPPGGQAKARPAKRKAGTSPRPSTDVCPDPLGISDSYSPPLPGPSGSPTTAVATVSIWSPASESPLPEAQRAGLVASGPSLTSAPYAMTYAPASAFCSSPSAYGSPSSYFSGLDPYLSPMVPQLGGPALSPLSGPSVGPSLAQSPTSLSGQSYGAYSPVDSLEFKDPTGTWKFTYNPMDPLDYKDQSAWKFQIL
Chain of ELF4 (Q99607 whole entry): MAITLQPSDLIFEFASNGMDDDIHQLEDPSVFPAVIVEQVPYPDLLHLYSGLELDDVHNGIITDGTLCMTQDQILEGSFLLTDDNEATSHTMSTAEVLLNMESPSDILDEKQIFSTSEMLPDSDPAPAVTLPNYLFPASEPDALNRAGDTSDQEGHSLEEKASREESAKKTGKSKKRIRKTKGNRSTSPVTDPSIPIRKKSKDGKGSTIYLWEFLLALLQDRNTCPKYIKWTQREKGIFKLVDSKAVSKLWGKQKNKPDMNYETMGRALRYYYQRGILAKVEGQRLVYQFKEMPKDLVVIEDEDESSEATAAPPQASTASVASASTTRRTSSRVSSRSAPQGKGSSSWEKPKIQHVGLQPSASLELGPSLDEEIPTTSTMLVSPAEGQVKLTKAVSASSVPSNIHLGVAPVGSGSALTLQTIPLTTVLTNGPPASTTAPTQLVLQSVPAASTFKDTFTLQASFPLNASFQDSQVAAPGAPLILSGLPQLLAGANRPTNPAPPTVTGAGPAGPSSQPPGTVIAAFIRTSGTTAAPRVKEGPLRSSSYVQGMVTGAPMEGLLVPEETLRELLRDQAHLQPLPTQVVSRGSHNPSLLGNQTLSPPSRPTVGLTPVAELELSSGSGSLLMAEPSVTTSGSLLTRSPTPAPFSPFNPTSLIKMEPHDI
Chain of ETV5 (P41161 whole entry): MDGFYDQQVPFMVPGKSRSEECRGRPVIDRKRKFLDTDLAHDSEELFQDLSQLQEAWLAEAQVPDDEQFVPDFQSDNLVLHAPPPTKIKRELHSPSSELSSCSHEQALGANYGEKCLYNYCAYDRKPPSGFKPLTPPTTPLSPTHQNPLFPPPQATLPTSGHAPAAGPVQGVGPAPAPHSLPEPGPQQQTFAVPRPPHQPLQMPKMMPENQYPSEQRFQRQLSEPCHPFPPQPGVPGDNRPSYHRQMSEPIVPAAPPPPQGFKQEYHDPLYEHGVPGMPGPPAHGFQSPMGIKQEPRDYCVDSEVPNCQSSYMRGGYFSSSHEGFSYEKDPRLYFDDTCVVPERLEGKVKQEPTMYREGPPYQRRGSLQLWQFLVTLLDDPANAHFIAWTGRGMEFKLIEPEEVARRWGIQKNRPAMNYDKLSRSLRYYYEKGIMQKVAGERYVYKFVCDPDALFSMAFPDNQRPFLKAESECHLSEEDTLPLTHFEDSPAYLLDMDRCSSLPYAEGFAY
Chain of HSF1 (Q00613 whole entry): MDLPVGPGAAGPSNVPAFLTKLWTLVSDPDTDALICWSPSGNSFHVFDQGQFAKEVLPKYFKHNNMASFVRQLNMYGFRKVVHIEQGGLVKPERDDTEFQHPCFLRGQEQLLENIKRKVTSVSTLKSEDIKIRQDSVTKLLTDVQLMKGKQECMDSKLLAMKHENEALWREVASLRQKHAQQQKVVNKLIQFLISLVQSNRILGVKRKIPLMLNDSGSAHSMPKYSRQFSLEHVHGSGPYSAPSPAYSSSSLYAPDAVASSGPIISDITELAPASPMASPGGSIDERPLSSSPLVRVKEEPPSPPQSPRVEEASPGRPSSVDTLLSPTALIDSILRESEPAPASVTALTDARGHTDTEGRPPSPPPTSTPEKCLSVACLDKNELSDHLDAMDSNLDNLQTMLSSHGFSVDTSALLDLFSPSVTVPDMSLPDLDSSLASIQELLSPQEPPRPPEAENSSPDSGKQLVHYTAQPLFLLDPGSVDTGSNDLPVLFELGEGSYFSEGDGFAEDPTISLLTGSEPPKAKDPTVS
Chain of ETV1 (P50549 whole entry): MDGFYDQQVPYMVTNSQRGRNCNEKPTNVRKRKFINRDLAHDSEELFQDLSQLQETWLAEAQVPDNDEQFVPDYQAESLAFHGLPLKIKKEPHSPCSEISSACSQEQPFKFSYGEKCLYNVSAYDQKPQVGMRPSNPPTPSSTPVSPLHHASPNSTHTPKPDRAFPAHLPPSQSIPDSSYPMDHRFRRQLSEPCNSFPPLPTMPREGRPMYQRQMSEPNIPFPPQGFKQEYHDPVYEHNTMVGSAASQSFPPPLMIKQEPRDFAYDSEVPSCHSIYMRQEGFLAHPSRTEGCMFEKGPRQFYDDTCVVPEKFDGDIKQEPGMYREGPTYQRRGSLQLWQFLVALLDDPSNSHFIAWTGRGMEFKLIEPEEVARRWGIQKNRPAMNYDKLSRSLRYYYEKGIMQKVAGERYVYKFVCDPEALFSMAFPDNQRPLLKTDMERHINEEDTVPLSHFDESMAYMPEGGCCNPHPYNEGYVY
Chain of ETV6 (P41212 whole entry): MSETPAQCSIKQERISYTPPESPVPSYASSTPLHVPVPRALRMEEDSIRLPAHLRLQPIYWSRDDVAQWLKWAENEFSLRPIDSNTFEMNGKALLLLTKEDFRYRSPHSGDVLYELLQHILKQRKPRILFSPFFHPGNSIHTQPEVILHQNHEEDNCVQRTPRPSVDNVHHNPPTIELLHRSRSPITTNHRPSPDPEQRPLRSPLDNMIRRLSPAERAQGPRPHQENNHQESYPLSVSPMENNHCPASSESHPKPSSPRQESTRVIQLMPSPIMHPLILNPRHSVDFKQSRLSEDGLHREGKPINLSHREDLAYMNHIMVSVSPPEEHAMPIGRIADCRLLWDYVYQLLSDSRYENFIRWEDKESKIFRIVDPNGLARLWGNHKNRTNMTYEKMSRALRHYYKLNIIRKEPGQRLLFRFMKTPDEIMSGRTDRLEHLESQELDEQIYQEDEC

As to ATGTCT, the binding signal was 1.27 fold enrichment (6-mer frequency, TF over GST control) in the experiment with FEV; 1.36 fold enrichment (6-mer frequency, TF over GST control) in the experiment with ETV5; 1.17 fold enrichment (6-mer frequency, TF over GST control) in the experiment with HSF1; 1.27 fold enrichment (6-mer frequency, TF over GST control) in the experiment with SPIC; 1.28 fold enrichment (6-mer frequency, TF over GST control) with ELF4; 1.07 fold enrichment (6-mer frequency, TF over GST control) with ELK4. Also, the binding signal was 1.26 fold enrichment (6-mer frequency, TF over GST control) in the experiment with ETV2; 1.08 fold enrichment (6-mer frequency, TF over GST control) with ELF3; 1.18 fold enrichment (6-mer frequency, TF over GST control) with CRX; 1.23 fold enrichment (6-mer frequency, TF over GST control) with ETV1; 1.38 fold enrichment (6-mer frequency, TF over GST control) in the experiment with ERF; 1.27 fold enrichment (6-mer frequency, TF over GST control) with ETV3L. Also, the binding signal is 1.28 fold enrichment (6-mer frequency, TF over GST control) with ETS2; 1.26 fold enrichment (6-mer frequency, TF over GST control) in the experiment with SPDEF; 1.12 fold enrichment (6-mer frequency, TF over GST control) with ETV7; 1.35 fold enrichment (6-mer frequency, TF over GST control) with ELF5; 1.26 fold enrichment (6-mer frequency, TF over GST control) with ETV3; 1.23 fold enrichment (6-mer frequency, TF over GST control) with ETV6.

Values taken from article PMC7862700, “An all-to-all approach to the identification of sequence-specific readers for epigenetic DNA modifications on cytosine”.
